Consider eight molecules from PubChem BioAssay (Tox21).

Molecules are shown by their SMILES. Inconclusive results are not listed. Calls of active or inactive are those of the source. Unless noted, calls come from the whole dose curve.

Assay [1] is described as follows: Nuclear factor erythroid 2-related factor 2/antioxidant responsive element (Nrf2/ARE) small molecule agonists: qHTS cell viability counter screen in human keratinocytes (AID 1919968; active = well fitted curve in the direction sought with a large enough effect in the repeat runs; an effect the other way counts as inactive or inconclusive; note: nearly all actives have a fitted effect of over 55% in size). Put shortly: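 Seed 1,500 KeratinoSens cells per well, then incubate 5 h at 37 C/5% CO2. Add compounds in DMSO and incubate 23 h. Add CellTiter-Fluor, wait 1 h and read fluorescence.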
Background: In qHTS, concentration-response curves come from the screen itself.

The nature of assay [2]: Nuclear factor erythroid 2-related factor 2/antioxidant responsive element (Nrf2/ARE) small molecule agonists: luciferase reporter gene qHTS assay in human keratinocytes (AID 1919969). Note: nearly all actives have a fitted effect of over 35% in size. Note: potency is the fitted concentration of half-maximal effect. Background: A reporter such as luciferase makes a cellular process visible.
The target in assay [3] is Gonadotropin-releasing hormone receptor (Homo sapiens) (UniProt P30968). Briefly: Human gonadotropin-releasing hormone receptor (GnRHR) small molecule agonists, calcium flux assay in GnRHR-HEK293 cells (AID 1920063). Note: nearly all actives have a fitted effect of over 35% in size. Put shortly:
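Cells: HEK293 stably expressing human GnRHR. Steps: overnight (18 h) culture, 1 h calcium dye loading at 37 C, compound addition, kinetic fluorescence read at 480/540 nm. Each compound tested at 15 concentrations in triplicate.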

Assay [4] deals with KiSS-1 receptor (Homo sapiens) (UniProt Q969F8). Briefly: Human kisspeptin (KISS1R) small molecule agonists, calcium flux assay in KISS1R-HEK293 cells (AID 1920064; active = well fitted curve in the direction sought with a large enough effect in the repeat runs; an effect the other way counts as inactive or inconclusive). Put shortly:
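Cells plated and incubated 18 h; dye added, 1 h at 37 C; compounds in DMSO pinned in; signal read at 480/540 nm every second for 3 min. Each compound tested at 15 concentrations in triplicate.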

Assay [5] can be described thus: p53 small molecule agonists, cell-based qHTS assay with human liver microsomes (AID 1963577).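 Note: p53 response element beta-lactamase reporter cells with liver microsomes plus NADPH.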 Put shortly: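 Cells carrying a p53-responsive bla reporter were rested 5 h (37 C, 5% CO2) before compound transfer. Human liver microsomes plus NADPH, 0.5 mg/mL final apiece, supplied metabolism during the 16 h 37 C exposure.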
Assay [6] in a line: p53 small molecule agonists, cell-based qHTS assay with human liver microsomes: qHTS cell viability counter screen (AID 1963579). Note: nearly all actives have a fitted effect of over 45% in size. Put shortly:
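Seed p53RE-bla cells at 4,000 per well; incubate 5 h at 37 C; add compound, human liver microsomes and NADPH; incubate 16 h at 37 C; add CellTiter-Glo; after 30 min at room temperature, read luminescence.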

Assay [7] can be described thus: p53 small molecule agonists, cell-based qHTS assay: qHTS cell viability counter screen (AID 1963581). Note: nearly all actives have a fitted effect of over 45% in size. In outline:
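Cells: HCT-116 with p53 response element-driven beta-lactamase. Treatment: 16 h, 37 C, compounds in DMSO. Read: CellTiter-Glo luminescence after 30 min RT.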

Assay [8] is described as follows: p53 small molecule agonists, cell-based qHTS assay (AID 1963582; active = well fitted activation curve with a large enough effect in the signal ratio in the repeat runs, not every such curve was filed as active; the % refers to the signal ratio). In outline: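 Quantitative HTS in p53RE-bla cells: after a 5 h settling period, compounds delivered in DMSO were left on cells for 16 h at 37 C, and reporter induction was measured as fluorescence following 2 h substrate loading.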
Assay [9] addresses 5-hydroxytryptamine receptor 2A (Homo sapiens) (UniProt P28223). As to the kind of experiment: 5-hydroxytryptamine receptor 2A (HTR2A) small molecule antagonists, cell-based qHTS assay (AID 1963586). Note: nearly all actives have a fitted effect of over 45% in size. Put shortly: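 Antagonist-mode intracellular calcium assay: DOI (4 nM) added after 5 min compound pre-incubation at room temperature to dye-loaded HTR2A-CHO cells. Fluorescence followed for 3 min, sampled every second.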

The target is the same in assay [10]. Briefly: 5-hydroxytryptamine receptor 2A (HTR2A) small molecule agonists, cell-based qHTS assay (AID 1963587). Note: nearly all actives have a fitted effect of over 30% in size. Put shortly:
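Kinetic calcium-flux fluorescence (2 min, 1 sec intervals) after compound addition in agonist mode. HTR2A-CHO cells were cultured 18 h, then dye-loaded 1 h at 37 C.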

Assay [11] addresses Muscarinic acetylcholine receptor M1 (Homo sapiens) (UniProt P11229). As to the kind of experiment: Cholinergic receptor muscarinic 1 (CHRM1) small molecule agonists, cell-based qHTS assay (AID 1963589). Note: nearly all actives have a fitted effect of over 35% in size. In outline: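 Agonist-mode qHTS in CHO cells stably carrying human muscarinic M1. Intracellular calcium is tracked by fluorescence every second after compound transfer; each compound runs at 15 concentrations in three independent runs.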

Assay [12] in a line: cAMP Responsive Elements (CRE) small molecule agonists, cell-based qHTS assay (AID 1963590). In outline: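 Agonist mode qHTS in CRE-bla HEK 293T cells: compounds dosed from DMSO for 3 h at 37 C/5% CO2, followed by LiveBLAzer B/G FRET substrate for 2 h at room temperature.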
A short description of assay [13]: cAMP Responsive Elements (CRE) small molecule antagonists, cell-based qHTS assay (AID 1963591; active = well fitted inhibition curve with a large enough effect in the signal ratio in the repeat runs, not every such curve was filed as active; the % refers to the signal ratio). Put shortly: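 Antagonist mode: test compounds are co-incubated with the adenylyl cyclase activator NKH477 (0.25 uM final) on CRE-bla HEK293T cells for 3 h at 37 °C, followed by LiveBLAzer substrate loading.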
The target in assay [14] is Beta-2 adrenergic receptor (Homo sapiens) (UniProt P07550). As to the kind of experiment: Adrenergic beta2 receptor (ADRB2) small molecule antagonists, cell-based qHTS assay (AID 1963592). Note: series mostly up to about 92 µM; nearly all actives have a fitted effect of over 50% in size. Put shortly:
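Cells (CHO, stable ADRB2 overexpression) incubated 18-20hr at 37C; compounds added from DMSO; agonist mix (1nM isoproterenol, 100uM IBMX, 25uM Ro-20-1724) added; 0.5hr RT; d2-cAMP and anti-cAMP-cryptate added; 1hr RT; 665/615 nm read.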

Assay [15] has the same target. As to the kind of experiment: Adrenergic beta2 receptor (ADRB2) small molecule agonists, cell-based qHTS assay (AID 1963593).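 Note: CHO cells stably overexpressing human ADRB2.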 Put shortly: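 CHO cells stably over-expressing ADRB2 were plated overnight at 37C, then dosed with compounds plus a stimulation mix containing 100uM IBMX and 25uM Ro-20-1724 for 0.5hr at room temperature. cAMP was measured by HTRF competition, 1hr.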

Assay [16] deals with D(2) dopamine receptor (Homo sapiens) (UniProt P14416). Briefly: Dopamine D2 receptor (DRD2) small molecule agonists, cell-based qHTS assay (AID 1963594). Note: nearly all actives have a fitted effect of over 35% in size. In outline:
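cAMP accumulation in DRD2-HEK293 cells measured by HTRF after 1 h detection; compounds added 10 min before NKH477 (200nM […]) forskolin-analogue stimulation, 30 min at room temperature, with Ro20-1724 present at 0.1 mM final.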

The target is the same in assay [17]. As to the kind of experiment: Dopamine D2 receptor (DRD2) small molecule antagonists, cell-based qHTS assay (AID 1963595; active = well fitted inhibition curve with a large enough effect in the signal ratio in the repeat runs, with a control signal flat; the % refers to the signal ratio). Put shortly:
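Cells were plated and grown for 24 h at 37 °C. Ro20-1724 (0.1 mM final) went in first, then compound for 10 min. NKH477 (200 nM) with quinpirole (12 nM) followed for 30 min at RT, then HTRF detection reagents for 1 h.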

Assay [18] is described as follows: p53 small molecule agonists, cell-based qHTS assay with rat liver microsomes: qHTS cell viability counter screen (AID 1963580). Note: nearly all actives have a fitted effect of over 45% in size. Put shortly:
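HCT-116 p53RE-bla, 4,000 cells/well, 5 h pre-incubation; cpd + rat liver microsomes 0.5 mg/mL + NADPH 0.5 mg/mL (final); 16 h, 37 C; CellTiter-Glo, 30 min RT; luminescence.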

For assay [19], the target named is Muscarinic acetylcholine receptor M1 (Homo sapiens) (UniProt P11229). As to the kind of experiment: Cholinergic receptor muscarinic 1 (CHRM1) small molecule antagonists, cell-based qHTS assay (AID 1963588). Note: nearly all actives have a fitted effect of over 40% in size. Put shortly:
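CHRM1-CHO calcium-flux assay, antagonist mode. Cells were seeded 18 h, dye-loaded 1 h at 37 C and given compound for 5 min at RT, then acetylcholine was added at 50nM. FDSS fluorescence was read 3 min; 15 concentrations, three runs.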

A short description of assay [20]: G protein-coupled receptor (GPCR) small molecule agonists, calcium flux assay: HEK293 wild type cell line counter screen (AID 1920065). Put shortly:
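Counter-screen of the Tox21 10K library for non-specific calcium release: dye-loaded cells received compounds in DMSO and were monitored by kinetic fluorescence (480/540 nm, 3 min). Fifteen concentrations, run in triplicate.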
A general note: A change in cytosolic calcium serves as a functional read-out for many receptors and channels.

5-hydroxytryptamine receptor 2A (Homo sapiens), sequence (P28223 whole entry, looked up): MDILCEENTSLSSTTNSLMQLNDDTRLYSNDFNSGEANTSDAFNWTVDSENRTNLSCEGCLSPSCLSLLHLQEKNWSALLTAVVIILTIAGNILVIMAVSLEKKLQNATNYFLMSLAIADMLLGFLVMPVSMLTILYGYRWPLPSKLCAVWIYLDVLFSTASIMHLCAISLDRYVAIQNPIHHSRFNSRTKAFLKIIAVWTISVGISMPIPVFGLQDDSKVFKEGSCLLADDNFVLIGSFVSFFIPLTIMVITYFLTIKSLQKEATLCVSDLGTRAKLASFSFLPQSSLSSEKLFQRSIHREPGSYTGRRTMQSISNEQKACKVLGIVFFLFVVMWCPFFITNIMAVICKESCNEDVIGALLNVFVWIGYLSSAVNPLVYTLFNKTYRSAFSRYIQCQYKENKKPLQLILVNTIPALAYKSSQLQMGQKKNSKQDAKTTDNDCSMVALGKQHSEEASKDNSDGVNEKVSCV
Muscarinic acetylcholine receptor M1 (Homo sapiens), sequence (P11229 whole entry, looked up): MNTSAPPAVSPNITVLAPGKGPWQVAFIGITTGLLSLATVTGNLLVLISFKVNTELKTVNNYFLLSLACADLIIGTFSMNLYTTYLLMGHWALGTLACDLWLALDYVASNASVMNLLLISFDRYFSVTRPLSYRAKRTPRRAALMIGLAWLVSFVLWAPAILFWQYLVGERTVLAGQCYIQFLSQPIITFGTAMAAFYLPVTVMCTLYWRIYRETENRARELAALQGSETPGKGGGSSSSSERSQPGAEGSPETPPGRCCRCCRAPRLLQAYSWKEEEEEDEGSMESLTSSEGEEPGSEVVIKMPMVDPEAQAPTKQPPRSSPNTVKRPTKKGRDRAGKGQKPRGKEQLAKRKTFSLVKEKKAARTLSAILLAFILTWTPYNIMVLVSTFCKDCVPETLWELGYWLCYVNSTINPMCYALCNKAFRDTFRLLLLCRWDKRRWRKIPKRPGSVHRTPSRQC
D(2) dopamine receptor (Homo sapiens), sequence (P14416 whole entry, looked up): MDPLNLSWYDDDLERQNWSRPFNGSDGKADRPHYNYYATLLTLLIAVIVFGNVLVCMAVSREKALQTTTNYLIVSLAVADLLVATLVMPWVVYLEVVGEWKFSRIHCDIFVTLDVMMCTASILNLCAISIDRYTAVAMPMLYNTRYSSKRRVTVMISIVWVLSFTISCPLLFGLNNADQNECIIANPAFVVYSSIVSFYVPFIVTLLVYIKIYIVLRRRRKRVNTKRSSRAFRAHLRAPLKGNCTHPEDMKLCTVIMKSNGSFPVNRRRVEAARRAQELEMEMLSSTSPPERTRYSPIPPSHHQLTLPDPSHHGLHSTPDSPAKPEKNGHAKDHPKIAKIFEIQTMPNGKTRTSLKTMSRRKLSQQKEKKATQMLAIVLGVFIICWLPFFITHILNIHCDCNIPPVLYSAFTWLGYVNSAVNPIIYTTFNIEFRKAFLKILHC
Beta-2 adrenergic receptor (Homo sapiens), sequence (P07550 whole entry, looked up): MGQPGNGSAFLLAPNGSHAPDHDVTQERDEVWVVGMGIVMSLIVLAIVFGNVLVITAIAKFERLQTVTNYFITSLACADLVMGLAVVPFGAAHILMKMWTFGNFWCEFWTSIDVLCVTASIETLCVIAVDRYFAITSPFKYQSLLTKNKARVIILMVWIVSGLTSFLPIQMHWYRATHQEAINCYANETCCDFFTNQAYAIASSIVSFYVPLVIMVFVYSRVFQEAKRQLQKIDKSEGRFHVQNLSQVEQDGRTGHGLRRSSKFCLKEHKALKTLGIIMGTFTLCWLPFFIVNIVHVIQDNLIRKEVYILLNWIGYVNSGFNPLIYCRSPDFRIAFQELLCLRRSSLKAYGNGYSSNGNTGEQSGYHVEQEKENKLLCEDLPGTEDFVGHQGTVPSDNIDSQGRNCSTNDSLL
KiSS-1 receptor (Homo sapiens), sequence (Q969F8 whole entry, looked up): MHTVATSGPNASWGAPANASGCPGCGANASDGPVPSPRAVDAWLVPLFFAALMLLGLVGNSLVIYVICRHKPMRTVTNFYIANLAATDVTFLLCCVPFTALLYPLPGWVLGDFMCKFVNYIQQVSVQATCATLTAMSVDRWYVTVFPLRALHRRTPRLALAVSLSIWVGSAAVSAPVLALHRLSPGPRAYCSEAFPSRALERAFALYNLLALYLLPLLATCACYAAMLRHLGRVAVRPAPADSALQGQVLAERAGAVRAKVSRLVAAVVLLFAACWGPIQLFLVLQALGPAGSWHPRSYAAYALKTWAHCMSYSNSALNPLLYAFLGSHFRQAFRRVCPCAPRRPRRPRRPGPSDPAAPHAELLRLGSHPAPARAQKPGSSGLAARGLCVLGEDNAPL
Gonadotropin-releasing hormone receptor (Homo sapiens), sequence (P30968 whole entry, looked up): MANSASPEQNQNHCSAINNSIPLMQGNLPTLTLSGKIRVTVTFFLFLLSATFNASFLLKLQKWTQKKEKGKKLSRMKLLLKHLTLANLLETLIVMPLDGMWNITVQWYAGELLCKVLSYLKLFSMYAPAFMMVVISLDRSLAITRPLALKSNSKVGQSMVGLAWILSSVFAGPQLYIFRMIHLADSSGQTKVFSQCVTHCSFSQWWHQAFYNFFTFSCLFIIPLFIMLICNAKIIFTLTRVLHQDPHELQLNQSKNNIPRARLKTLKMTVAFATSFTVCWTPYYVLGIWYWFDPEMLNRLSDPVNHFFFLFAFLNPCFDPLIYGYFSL

Consider `CCc1cnc(C(=O)O)c(C(=O)O)c1`, for which the Potency entry in assay [1], in assay [2], in assay [3], in assay [4], in [5] and in [6] was “inactive” in each case. In addition, the Potency result in assay [7], in assay [8], in [9], in assay [10], in assay [11] and in assay [12] was “inactive” in each case. The Potency entry in assay [13], in assay [14], in assay [15], in assay [16] and in [17] was “inactive” in each case.

As for `Cc1ccccc1C(=O)N1CC/C(=N\OS(=O)(=O)O)c2ccc(Cl)cc21`, the Potency entry in assay [1], in assay [2], in [3], in assay [4], in assay [5] and in assay [6] was “inactive” throughout. Further, the Potency result in assay [18], in assay [8], in [9], in assay [10], in assay [19] and in [11] was “inactive” each time. For the same molecule, the Potency result in assay [12], in assay [13], in [15], in assay [16] and in [17] was “inactive” throughout.

In the case of `CC(CO)CO`, the Potency entry in [1], in assay [2], in [3], in [4], in assay [5] and in [6] was “inactive” in each case. Further, the Potency entry in assay [7], in assay [8], in [9], in [10], in assay [19] and in assay [11] was “inactive” throughout. In addition, the Potency entry in assay [12], in [13], in [15] and in assay [17] was “inactive” throughout.

As for `O=C(O)CONC(=O)c1ccccc1`, the Potency result in [1], in assay [2], in [3], in [4], in assay [6] and in assay [18] was “inactive” each time. For the same molecule, the Potency result in assay [7], in [8], in assay [9], in assay [19], in assay [11] and in assay [13] was “inactive” throughout. Further, the Potency result in assay [14], in assay [15], in [16] and in assay [17] was “inactive” in each case.

With `CCCCC(CC)COC(C)=O` (stereo unspecified), the Potency result in assay [1], in assay [2], in [3], in [4], in assay [6] and in assay [18] was “inactive” in each case. The Potency entry in assay [7], in assay [9], in assay [10], in assay [19], in assay [12] and in [13] was “inactive” in each case. For the same molecule, the Potency entry in assay [14], in [15], in assay [16] and in [17] was “inactive” in each case.

On to `[Cl][Eu]([Cl])[Cl]`, for which the Potency result in assay [1], in assay [2], in [3], in assay [20], in [5] and in [6] was “inactive” throughout. For the same molecule, the Potency entry in [18], in assay [7], in assay [8], in assay [9], in assay [10] and in [19] was “inactive” throughout. Besides, the Potency entry in assay [11], in [12] and in assay [13] was “inactive” in each case.

On to `[Cl][In]([Cl])[Cl]`, for which the Potency entry in assay [1], in assay [3], in assay [4], in assay [5], in assay [6] and in assay [18] was “inactive” in each case. Besides, the Potency result in assay [7], in assay [8], in assay [9], in [10], in assay [11] and in assay [12] was “inactive” in each case. Also, the Potency result in assay [13], in assay [16] and in assay [17] was “inactive” in each case. Moreover, the Potency in assay [2] was 3.44 µM (active).

As for `CC1=CC[C@@H](C(C)(C)O)CC1`, the Potency result in assay [1], in assay [2], in [3], in assay [4], in assay [5] and in assay [6] was “inactive” throughout. In addition, the Potency entry in [18], in [8], in assay [9], in assay [10], in [19] and in assay [11] was “inactive” in each case. In addition, the Potency entry in assay [12], in [13], in assay [14], in assay [15], in assay [16] and in assay [17] was “inactive” each time.
